# ± gives the standard deviation of the averaged measurements. Over roughly 33,000 sequences, “E-score (rank enrichment, -0.5 to 0.5)” has its median near -0.0028; the highest 2% begin near 0.23. Shown is part of a subset that was picked to be rich in the highest values.
# Tested on: 2Sb-muMax20 (muMax20 with two 1,3-bis(methyl)benzene Cys staples, A13C/A17C and Q88C/A92C, C-terminal Lys)
# Assay: PBM 8-mer E-score (E-score (rank enrichment, -0.5 to 0.5)); higher = stronger preferential binding
# Description: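 Protein binding microarray (universal PBM chip covering all 10-mers in fixed probe flanks) with chemically synthesized human Max(13-93) bHLH-LZ analogs (not full-length Max) bearing noncanonical residues (hArg, Tha, Aib, Nle at 65) and aromatic Cys staples. Read-out per 8-mer (and its reverse complement): E-score (rank-based enrichment, -0.5 to 0.5) and Z-score of median probe intensity.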
row,Sequence,PBM 8-mer E-score
1,ACCCAAGT,0.282 ± 0.052
2,CTAGGCAA,-0.167 ± 0.047
3,CTGGCGCA,-0.166 ± 0.074
4,AAGATGCT,0.0039 ± 0.035
5,ATGCATTA,0.311 ± 0.01
6,AGCCACAC,0.111 ± 0.045
7,CAGACGTA,-0.0519 ± 0.083
8,GCGTAAAC,0.0507 ± 0.016
9,ATAAATAT,0.239 ± 0.042
10,ACTAATTA,0.226 ± 0.024
11,AGAAATTC,0.0899 ± 0.038
12,CACCTATG,-0.067 ± 0.015
13,ATTCATTA,0.114 ± 0.012
14,AAGCTAGG,-0.00121 ± 0.038
15,AACCCCAA,0.331 ± 0.019
16,GAGGATGA,0.0986 ± 0.081
17,AACGCTCT,-0.0435 ± 0.014
18,CCCGTCGA,-0.109 ± 0.064
19,ACTATGCC,0.101 ± 0.025
20,TACCTATA,0.116 ± 0.032
21,ATTATTTG,0.197 ± 0.0069
22,AGACGTGA,0.0177 ± 0.032
23,ACGGAGAA,0.18 ± 0.029
24,CGAACCGA,-0.228 ± 0.013
25,GAATGCTA,-0.216 ± 0.036

row,Sequence,PBM 8-mer E-score
1,TAGTGGGA,0.038 ± 0.0028
2,AAGTATAC,0.236 ± 0.038
3,AGCTTCTG,-0.127 ± 0.071
4,GTACGCAA,-0.0811 ± 0.049
5,ATCCCGAG,-0.0644 ± 0.021
6,GCACCAGA,-0.126 ± 0.045
7,ACTCTGCT,-0.214 ± 0.017
8,CGAACATC,0.0524 ± 0.0016
9,AATTGGGT,0.2396 ± 0.0021
10,ATTGTCTC,-0.0946 ± 0.028
11,GTCGCGAA,-0.208 ± 0.09
12,CACGTGAA,0.369 ± 0.02
13,ATACGCAG,-0.0883 ± 0.0056
14,CCTGAGCC,-0.241 ± 0.074
15,AATACCCG,-0.105 ± 0.092
16,ACCTCTGA,-0.0896 ± 0.0083
17,ACCCACGC,0.0613 ± 0.043
18,AGCAGATC,-0.143 ± 0.068
19,ATCCCCAA,0.301 ± 0.04
20,CCCCCCAG,-0.319 ± 0.18
21,GAGATGCA,0.113 ± 0.076
22,CCGTATCG,-0.0355 ± 0.019
23,AGTGGGTA,0.121 ± 0.042
24,AACCCGCC,0.123 ± 0.0032
25,GCACGGTA,-0.226 ± 0.0061

row,Sequence,PBM 8-mer E-score
1,GACTGTCC,-0.111 ± 0.073
2,AATACCCA,0.272 ± 0.021
3,AGGTGCAG,-0.176 ± 0.029
4,CTGGGGTA,0.179 ± 0.0054
5,CATTGTAC,0.238 ± 0.031
6,GATGTATA,0.0803 ± 0.029
7,ATCTACTA,0.243 ± 0.026
8,ATCTGTCC,0.0828 ± 0.032
9,GCACACAA,0.233 ± 0.012
10,GCAGCCAA,-0.0475 ± 0.046
11,CTTGGGCA,0.0256 ± 0.03
12,GAACACCC,-0.145 ± 0.022
13,AACATATA,0.237 ± 0.031
14,AGGTAGCA,0.107 ± 0.065
15,GGGTACAA,0.0409 ± 0.026
16,TCAATTGA,0.1 ± 0.058
17,GGCTACGA,-0.0832 ± 0.011
18,CTAATCAC,0.14 ± 0.0037
19,AACATGCA,0.203 ± 0.011
20,ACGCCCCC,-0.18 ± 0.1
21,AATGATAA,0.0436 ± 0.05
22,CGATATAC,0.156 ± 0.025
23,ATCGTAAT,0.246 ± 0.023
24,GCTTATTA,0.1305 ± 0.0011
25,ATCGTAAA,0.0946 ± 0.014

row,Sequence,PBM 8-mer E-score
1,CTTCGTCC,-0.084 ± 0.06
2,CCTACACC,0.00456 ± 0.037
3,CCGCTGGC,-0.26 ± 0.0032
4,CAGTTCAG,0.0182 ± 0.11
5,ATCGCCAA,-0.0483 ± 0.083
6,AGTGGGAT,0.293 ± 0.031
7,AATACTCA,0.102 ± 0.013
8,ACGGTGAG,-0.0622 ± 0.023
9,AAGGTACT,-0.0359 ± 0.027
10,AGGGTTCC,-0.294 ± 0.015
11,ACCTATTC,-0.025 ± 0.024
12,GCTAGAAC,-0.0972 ± 0.085
13,CCCACCCA,0.387 ± 0.029
14,GCAGCTAC,-0.158 ± 0.016
15,CCCCAACA,0.256 ± 0.061
16,ACATACAG,0.188 ± 0.014
17,ATATAGCA,0.175 ± 0.016
18,TACGTACA,0.198 ± 0.0031
19,AATATACA,0.264 ± 0.02
20,AGGCGGGC,0.00216 ± 0.077
21,GAGCCCAA,0.238 ± 0.016
22,CCCCTCCC,0.297 ± 0.13
23,CAAATTCC,0.117 ± 0.042
24,ATTCGGCA,-0.0961 ± 0.057
25,GGGGGTAA,-0.0157 ± 0.073
